Sampled rows, rich in hits. Any-hit rate of the full collection: about 4.6%.
NR3A LBD binder – modulates the human NR3A ligand-binding domain. NR3A LBD differential scanning fluorimetry, Tm shift; 0% = protein alone, 100% = glycine-bound protein. Tm shift relative to glycine control, % at 25 µM. 2.5% of 340,000 active. AID 1259313;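 active = melting temperature shift of at least 10% of the positive control shift, at one fixed dose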
FAS TE block – blocks the thioesterase domain of human fatty acid synthase. P49327. recombinant FAS-TE, OMFH fluorogenic substrate, fluorescence endpoint. inhibition, % at 15 µM. 0.67% of 360,000 active. AID 602261;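 active = compounds whose normalised, plate-corrected inhibition of enzyme fluorescence in the single-dose primary screen is 50% or more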
ADAM10 inh – inhibitors of human ADAM10; 0.62% of 370,000 active; O14672; inhibition, % at 7 µM; recombinant ADAM10, EDANS/DABCYL FRET peptide cleavage, 3 h;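 active = inhibition above a per-campaign cutoff equal to the mean of compounds falling between control-based bounds plus 3 SD, cut at about 20% in these data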
ADAM17 inh – ADAM17 inhibition, QFRET primary screen; recombinant ADAM17, EDANS/DABCYL FRET peptide cleavage; inhibition, % at 6.95 µM; 0.83% of 370,000 active; AID 720648;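 active = inhibition above the mean of compounds lying between control limits plus 3 SD, set per campaign, cut at about 8.5% in these data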
Target sequence (P78536 215-824 limits assumed): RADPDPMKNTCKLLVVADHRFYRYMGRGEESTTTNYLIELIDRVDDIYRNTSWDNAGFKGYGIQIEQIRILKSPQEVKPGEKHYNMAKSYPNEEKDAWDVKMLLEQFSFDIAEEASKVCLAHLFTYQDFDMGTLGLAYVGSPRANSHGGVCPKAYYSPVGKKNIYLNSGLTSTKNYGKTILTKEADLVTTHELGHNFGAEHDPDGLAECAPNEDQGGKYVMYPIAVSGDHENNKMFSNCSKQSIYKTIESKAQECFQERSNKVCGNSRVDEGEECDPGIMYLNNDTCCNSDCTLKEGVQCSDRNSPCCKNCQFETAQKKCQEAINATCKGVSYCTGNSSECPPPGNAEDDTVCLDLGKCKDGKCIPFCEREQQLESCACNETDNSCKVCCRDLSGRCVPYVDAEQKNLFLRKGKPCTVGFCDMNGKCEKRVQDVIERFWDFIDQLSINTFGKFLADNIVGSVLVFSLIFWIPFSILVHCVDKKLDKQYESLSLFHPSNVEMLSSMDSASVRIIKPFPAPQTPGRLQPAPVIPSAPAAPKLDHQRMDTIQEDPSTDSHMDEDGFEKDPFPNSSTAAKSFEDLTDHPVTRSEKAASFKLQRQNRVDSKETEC
KLK7 zymogen act – activates the human kallikrein-7 zymogen | P49862 | purified proKLK7, EDANS-DABCYL substrate fluorescence; 100% is mature enzyme control, 0% vehicle | activation, % at 7 µM | 0.9% of 370,000 active | AID 652039;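 active = activation above the mean of all tested compounds plus 3 SD, computed per campaign excluding outliers beyond control limits, cut at about 13% in these data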
A number is an active result; 0 = inactive; - = no result shown.

SMILES	NR3A LBD binder	FAS TE block	ADAM10 inh	ADAM17 inh	KLK7 zymogen act
COc1ccc2cc3cc(C(=O)Nc4ccc5c(c4)OCCO5)oc3nc2c1	26.3	0	0	0	0
CCOc1ccc(NC(=O)c2ccc(NC(=S)NC3CCCCC3)cc2)cc1	28	0	0	0	0
O=C(Nc1nccs1)C1CCN(S(=O)(=O)c2ccc3c(c2)OCCCO3)CC1	14	0	0	0	0
CCCN1CNc2c(c(=O)[nH]c(=S)n2CCc2cccc(Cl)c2Cl)C1	-	-	0	0	-
COc1ccc(C(=O)NC2CC3CCCC(C2)N3Cc2ccccc2)cc1OC (centres undefined)	0	0	0	0	0
O=C(NCCN1CCOCC1)c1cc(-c2ccccc2Cl)nc2ccccc12	0	0	0	0	0
Cc1cc(O)c(C(C)C)cc1C1(c2cc(C(C)C)c(O)cc2C)OC(=O)c2ccccc21	11	0	0	0	0
Cc1ccccc1C(=O)NC1CCCCN(Cc2cccc(Cl)c2)C1=O (centres undefined)	-	-	0	0	0
CCOC(=O)CSc1nc2ccc(Nc3nc(N4CCOCC4)nc(N4CCOCC4)n3)cc2s1	0	54.3	0	0	0
C/C(=N\Nc1ccc([N+](=O)[O-])cc1)c1cccc(N)c1	29.1	0	0	0	0
CCOc1nc(-c2ccc(OC)cc2)ccc1-c1noc(C)n1	25	0	0	0	0
O=C(CSc1nc2ccccc2c(=O)n1-c1ccc(F)cc1F)c1c[nH]c2ccccc12	19	0	0	0	0
CCOC(=O)c1cccc(NC(=O)CN(C)S(=O)(=O)c2ccc(C)c(C)c2)c1	-	-	0	0	0
CCOC(=O)Oc1ccc2c(=O)c(Oc3cccc(C)c3)coc2c1	0	0	0	0	76
CCCN(CCC)S(=O)(=O)c1ccc(C(=O)Nc2cc3oc4ccccc4c3cc2OC)cc1	0	0	0	0	0
O=C(Nc1ccncc1)Nc1cccc(Cl)c1Cl	0	0	0	0	0
Cc1ccc(-c2cc(C(=O)NN=Cc3cccc(Oc4ccccc4)c3)[nH]n2)cc1C	-	-	0	0	0
CCCCCCCC(=O)N[C@H]1CC[C@@]23CCCN2C(=O)CCC[C@H]3[C@H]1CCC	-	-	0	0	-
COc1cccc(C2c3c(oc4ccc(Cl)cc4c3=O)C(=O)N2c2cc(C)on2)c1OC (centres undefined)	10.8	0	0	0	0
O=[N+]([O-])c1ccc(NCCCN2CCC(C(O)(c3ccccc3)c3ccccc3)CC2)cc1	-	-	0	0	0
O=C(CSc1nnc(COc2ccc(Cl)cc2)n1Cc1ccco1)Nc1ccc2c(c1)OCO2	-	-	0	0	0
CCC(=O)Nc1ccc(NC(=S)NC(=O)c2oc3ccccc3c2C)cc1	0	0	0	0	0
CCC(C)[C@@H](NC(=O)OC(C)(C)C)c1nnc(S(=O)(=O)Cc2cccc(C)c2)o1 (some centres undefined)	12.2	60.0	0	0	0
Cc1ccc(C(=O)Nc2ccc(OCc3ccccc3)cc2)s1	14.8	0	0	0	0
COC(=O)[C@]12C[C@H](CC(=O)N3CCSCC3)C(=O)N(CCc3ccc(OC)c(OC)c3)C1=C[C@H](COCc1ccccc1)O[C@@H]2C	-	-	0	0	0
SMILES	NR3A LBD binder	FAS TE block	ADAM10 inh	ADAM17 inh	KLK7 zymogen act
CC(=O)c1cccc(OCC(=O)c2cc(C)n(-c3cc(C)on3)c2C)c1	0	0	0	0	0
O=c1cc(O)c2ccc(O)cc2o1	0	0	0	0	0
Cc1ccc2nc(NC(=O)c3ccc4c(c3)OCO4)sc2c1	0	0	0	0	0
C[C@@H]1CN([C@@H](C)CO)C(=O)CCCn2cc(nn2)CO[C@H]1CN(C)C(=O)Nc1ccc2c(c1)OCCO2	-	-	0	0	0
C[C@@]12C(=O)Nc3ccc(Cl)cc3C(=O)N1[C@H]1c3ccccc3OC[C@@H]1[C@@H]2c1ccccc1	0	83	-	-	-
COc1cc(C2C3CN(C)CC=C3C(C#N)=C(N)C2(C#N)C#N)ccc1OC(C)C (centres undefined)	0	0	0	0	0
COc1ccc(C(=O)Nc2ccc(NC(=O)c3ccco3)cc2)cc1	16	0	0	0	0
O=c1oc2cc(O)ccc2c2ccccc12	0	0	0	0	0
CN1CCN(CC(=O)Nc2ccccc2[N+](=O)[O-])CC1	0	0	0	0	0
CCOC(=O)Nc1ccc2c(CN(C)Cc3ccc(F)cc3)cc(=O)oc2c1	14	0	0	0	0
CCOc1ccc(/C=C/C(=O)Nc2ccc(OC)cc2[N+](=O)[O-])cc1	28	0	0	0	0
Nn1c(SCC(=O)Nc2ccc(S(=O)(=O)Nc3nccs3)cc2)nnc1-c1ccco1	-	-	0	0	0

Screening data deposited in PubChem BioAssay by several laboratories.
